Source: publication PMC5836133, “The intracellular immune receptor Rx1 regulates the DNA-binding activity of a Golden2-like transcription factor”
In all, about 16,000 sequences were measured (“e-score”: median about -0.044, highest 2% from about 0.38 on). Shown is part of a subset that was picked to be rich in the highest values.

Molecular target: T1, GST-NbGlk1(82-244) (Nicotiana benthamiana)
T1 chain: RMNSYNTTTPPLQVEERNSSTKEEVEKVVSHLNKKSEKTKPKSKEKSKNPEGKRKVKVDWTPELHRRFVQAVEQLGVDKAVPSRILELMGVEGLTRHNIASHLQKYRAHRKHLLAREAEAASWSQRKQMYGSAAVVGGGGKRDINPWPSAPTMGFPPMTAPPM
Assay: protein-binding microarray; NbGlk1 is a Golden2-like transcription factor of Nicotiana benthamiana; high values mean tight binding
Details: protein: recombinant; tags: GST (pTH6838); dsDNA, one strand shown
For AAATCAGA, the binding signal was 0.315 ± 0.029 E-score. With AATACGTG the binding signal was 0.216 ± 0.0545 E-score. Sequence AAGTATCT has a binding signal of 0.249 ± 0.0273 E-score. ATTCTCGA was tested, and the binding signal was 0.308 ± 0.0153 E-score. For AACAGAAT, the binding signal was 0.301 ± 0.106 E-score. ATCGAGAA showed a binding signal of 0.236 ± 0.0184 E-score. In the case of ACATATCA, the binding signal is reported as 0.216 ± 0.0561 E-score. For AGGGAGAT, the binding signal was 0.281 ± 0.00745 E-score. Sequence AAAAATCG has a binding signal of 0.389 ± 0.0127 E-score. In the case of ATCGGATA, the binding signal is reported as 0.33 ± 0.0178 E-score. ATGCGTAA gave a binding signal of 0.21 ± 0.0884 E-score. AGGATATG gave a binding signal of 0.301 ± 0.025 E-score. ATTTGTTA showed a binding signal of 0.237 ± 0.0814 E-score. Work on AGATACCA yielded a binding signal of 0.204 ± 0.131 E-score. Sequence ATCGCACA has a binding signal of 0.256 ± 0.0485 E-score. In the case of CAATCCCA, the binding signal is reported as 0.279 ± 0.00457 E-score. For ATCGTGCG, the binding signal was 0.234 ± 0.00703 E-score. With ACGTGATC the binding signal was 0.232 ± 0.0142 E-score. In the case of ATTACGGA, the binding signal is reported as 0.366 ± 0.0276 E-score. In the case of ATATGCAC, the binding signal is reported as 0.266 ± 0.0704 E-score. In the case of ATATCGTA, the binding signal is reported as 0.364 ± 0.049 E-score. ATTACCCA was tested, and the binding signal was 0.234 ± 0.0351 E-score. In the case of ATATTACA, the binding signal is reported as 0.281 ± 0.0562 E-score. In the case of ATTGCGTG, the binding signal is reported as 0.388 ± 0.00526 E-score. Sequence ATCCGCCG has a binding signal of 0.216 ± 0.0636 E-score. Work on ACGGATTC yielded a binding signal of 0.405 ± 0.00859 E-score. In the case of AAATTTCA, the binding signal is reported as 0.229 ± 0.0474 E-score. AATCTTTG showed a binding signal of 0.378 ± 0.0158 E-score. For AATTTCCG, the binding signal was 0.257 ± 0.00588 E-score. ATTTTTTG was tested, and the binding signal was 0.315 ± 0.021 E-score. In the case of AAAATCGC, the binding signal is reported as 0.405 ± 0.00862 E-score. AATCAGCA was tested, and the binding signal was 0.322 ± 0.0337 E-score. Sequence AGCAATCC has a binding signal of 0.412 ± 0.0143 E-score. For CAATCTGG, the binding signal was 0.4139 ± 0.000981 E-score. Work on ATATCAAT yielded a binding signal of 0.281 ± 0.00703 E-score. Sequence CAGATATC has a binding signal of 0.4684 ± 0.00421 E-score. In the case of ACAGTATC, the binding signal is reported as 0.304 ± 0.0326 E-score. With ATTCCCCC the binding signal was 0.37 ± 0.0231 E-score. For AAAAATCT, the binding signal was 0.4495 ± 0.00385 E-score. Sequence AGAATCCG has a binding signal of 0.4779 ± 0.0039 E-score. For AATCTTAA, the binding signal was 0.411 ± 0.0114 E-score. Work on ATCGGGAA yielded a binding signal of 0.276 ± 0.0291 E-score. AAATCACA gave a binding signal of 0.349 ± 0.00405 E-score. In the case of AATCTAAG, the binding signal is reported as 0.402 ± 0.0258 E-score. Sequence ATTGCCCC has a binding signal of 0.205 ± 0.0299 E-score. ATTCCATA showed a binding signal of 0.257 ± 0.00403 E-score. AGATCTTA showed a binding signal of 0.347 ± 0.0143 E-score. Sequence CAGAAATC has a binding signal of 0.405 ± 0.0372 E-score. With ACGCGGAT the binding signal was 0.235 ± 0.023 E-score. In the case of AGGCGATC, the binding signal is reported as 0.3174 ± 0.0029 E-score. AAGATCGT was tested, and the binding signal was 0.291 ± 0.0157 E-score. AGTAAGAA showed a binding signal of 0.214 ± 0.0216 E-score. With ATATTCGA the binding signal was 0.293 ± 0.0238 E-score. Work on ATATCTTA yielded a binding signal of 0.408 ± 0.0113 E-score. In the case of AAATCCTG, the binding signal is reported as 0.4223 ± 0.00332 E-score. CACAATCC gave a binding signal of 0.366 ± 0.0571 E-score. Sequence ATTTGCCA has a binding signal of 0.358 ± 0.051 E-score. AGATATTA gave a binding signal of 0.379 ± 0.00115 E-score. In the case of ACTGCAAT, the binding signal is reported as 0.211 ± 0.0632 E-score. Work on ATTGAAAA yielded a binding signal of 0.214 ± 0.0168 E-score. AATTTAGA gave a binding signal of 0.251 ± 0.0537 E-score. ATATCCAT showed a binding signal of 0.43 ± 0.00596 E-score. For AGGATCTG, the binding signal was 0.337 ± 0.025 E-score. AATCTTGG gave a binding signal of 0.386 ± 0.0186 E-score. Work on ATTTCACA yielded a binding signal of 0.304 ± 0.0596 E-score. With ACAATCGA the binding signal was 0.201 ± 0.0349 E-score. For ACGTAATC, the binding signal was 0.4759 ± 0.00151 E-score. Sequence ATACCGCA has a binding signal of 0.211 ± 0.101 E-score. For ATTGTGTA, the binding signal was 0.249 ± 0.00712 E-score. In the case of AAAGATTA, the binding signal is reported as 0.318 ± 0.0346 E-score. Sequence ATCCAATA has a binding signal of 0.324 ± 0.0209 E-score. With ATCACACA the binding signal was 0.274 ± 0.0193 E-score. Sequence AAGGATTC has a binding signal of 0.3738 ± 0.00237 E-score. Work on AGATATAA yielded a binding signal of 0.208 ± 0.0225 E-score. Work on ATCTCTCG yielded a binding signal of 0.231 ± 0.0608 E-score. With ATGATTGC the binding signal was 0.33 ± 0.019 E-score. In the case of ATCTTATC, the binding signal is reported as 0.288 ± 0.0568 E-score. In the case of ATTTCACG, the binding signal is reported as 0.242 ± 0.0818 E-score. Work on AGGCAATC yielded a binding signal of 0.417 ± 0.0072 E-score. Work on AAAATCGT yielded a binding signal of 0.39 ± 0.0061 E-score. AATCCTAG gave a binding signal of 0.388 ± 0.0422 E-score. For ATAACGCA, the binding signal was 0.2 ± 0.0382 E-score. AGGATCCT gave a binding signal of 0.307 ± 0.0236 E-score. For ACCGATAT, the binding signal was 0.364 ± 0.00959 E-score. In the case of AGGAGATA, the binding signal is reported as 0.228 ± 0.0512 E-score. Work on AATAATCT yielded a binding signal of 0.276 ± 0.0304 E-score. ATCCGTGA showed a binding signal of 0.236 ± 0.116 E-score. ATTCTTGA showed a binding signal of 0.221 ± 0.0445 E-score. ATTTTTAC gave a binding signal of 0.313 ± 0.0485 E-score. In the case of AAATCCGA, the binding signal is reported as 0.427 ± 0.0109 E-score. With AGAGATAC the binding signal was 0.222 ± 0.0223 E-score. Sequence AGATCCTA has a binding signal of 0.314 ± 0.00874 E-score. For ATGGAATC, the binding signal was 0.385 ± 0.0354 E-score. For ATCTAGAT, the binding signal was 0.398 ± 0.0867 E-score. AATCAAAG showed a binding signal of 0.221 ± 0.0254 E-score. For AAATACGC, the binding signal was 0.2039 ± 0.00167 E-score. CAAATTCG showed a binding signal of 0.213 ± 0.1 E-score. With AAGAATCA the binding signal was 0.3254 ± 0.00141 E-score. AGAGATCG was tested, and the binding signal was 0.303 ± 0.0386 E-score. For AGCAATCG, the binding signal was 0.308 ± 0.0291 E-score. In the case of ATCTCCTC, the binding signal is reported as 0.296 ± 0.0162 E-score. With ATCGGCAA the binding signal was 0.216 ± 0.00468 E-score. AATCTGCC gave a binding signal of 0.34 ± 0.133 E-score. ATATATCC showed a binding signal of 0.262 ± 0.0686 E-score. Work on CAGATTGC yielded a binding signal of 0.4754 ± 0.00468 E-score. With AAATCCAG the binding signal was 0.413 ± 0.0172 E-score. In the case of AGGGCAAT, the binding signal is reported as 0.201 ± 0.0755 E-score. ATTTGTAG was tested, and the binding signal was 0.21 ± 0.125 E-score. ATCATAGA showed a binding signal of 0.214 ± 0.00111 E-score. For AAAGAAAT, the binding signal was 0.26 ± 0.02 E-score. Work on ATCTGATA yielded a binding signal of 0.345 ± 0.00479 E-score. ACCGAAAT gave a binding signal of 0.338 ± 0.0315 E-score.
